We go through 53 compounds from PubChem BioAssay AID504832 (National Center for Advancing Translational Sciences (NCATS), 2011).

In all, about 310,000 compounds went through this assay and about 18,000 (5.8%) were called active. Another 22% or so got no clear call; they are omitted. This is one part of a sample in which actives are shown more often than they occur. Unmarked numbers belong to inactive results. The call rests on the fitted dose curve; in most records, active means well fitted inhibition curve with a large enough effect; inconclusive means small, poorly fitted or top-dose-only effect, or another doubt; inactive means no such curve, though single readings can be large or run the other way.
On the % scale 0 is the no-effect control and ±100 the full control effect; potency means the concentration at half of the fitted maximal effect.

A short description of the test: Primary qHTS for delayed death inhibitors of the malarial parasite plastid, 48 hour incubation. The settings on record: P. falciparum luciferase growth in erythrocytes; series mostly up to 28.7 µM; activity change, negative = inhibition: at the top concentration. A digest of the protocol: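 Erythrocytes infected with P. falciparum carrying an integrated firefly luciferase reporter (2% hematocrit, 0.1% parasitemia final) were exposed to compounds in RPMI 1640 with 0.5% Albumax at 37 C, 5% CO2. Growth inhibition was scored as reduced luminescence.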
On the technique in general: In qHTS, concentration-response curves come from the screen itself.
Take `Clc1ccc(C[n+]2cc(-c3ccccc3)n3c2CCC3)cc1`: the Potency is 1.04 µM (active).
In the case of `C=CCOc1ccccc1NC(=O)CN1C(=O)CNC1=O`, the “activity change, negative = inhibition” value was 1.8%.
As to `COCCN(C(=O)CCC(=O)Nc1nccs1)C(C(=O)NCCC(C)C)c1ccc(F)cc1` (stereo not drawn), the “activity change, negative = inhibition” value is -3.76%.
In the case of `Cc1ccc(C)c(S(=O)(=O)Nc2cc(C)on2)c1`, the “activity change, negative = inhibition” value is 10.4%.
As for `CCc1cccc(C)c1NC(=O)COC(=O)CNC(=O)c1cccs1`, the “activity change, negative = inhibition” value was 2.83%.
As for `O=C(c1ccc(Cl)c(S(=O)(=O)N2CCCCC2)c1)N1CCCCCC1`, the “activity change, negative = inhibition” value is 11.7%.
In the case of `CC1=C(C(=O)OC(C)(C)C)C(c2ccc(Br)cc2)NC(=O)N1CCCC(=O)O` (stereo not drawn), the “activity change, negative = inhibition” value is 2.52%.
Same read-out and setting: the figure for `COCCn1c(Cc2cccn2C)nnc1SCC(=O)Nc1nccs1` is -4.4%.
Take `Cc1cccc(C(=O)NCC(=O)OCC(=O)N(C)CC(=O)Nc2ccccc2Cl)c1`: the “activity change, negative = inhibition” value was -14.3%.
`COc1ccc2oc(=O)c(C(=O)N3CCN(c4ccccc4F)CC3)cc2c1`: the “activity change, negative = inhibition” value is 9.55%.
For `COc1ccc(Cc2nc3ccc(C(=O)N4CCC(N(C)C)C4)cc3o2)cc1` (stereo not drawn), the “activity change, negative = inhibition” value was -3.86%.
For the compound `Cc1cc(C)cc(NC(=S)NC2CC3CCCC(C2)N3Cc2cccs2)c1` (stereo not drawn), the Potency was 9.28 µM (active).
Turning to `CCN(CC)CCN(C(=O)c1ccc(S(=O)(=O)N2CCOCC2)cc1)c1nc2cc3c(cc2s1)OCCO3`, the “activity change, negative = inhibition” value is 18.7%.
Take `CC(C)(C)c1ccc(C(CC(=O)O)NS(=O)(=O)Cc2ccccc2)cc1` (stereo not drawn): the “activity change, negative = inhibition” value was 20.6%.
With `Cc1nc2sccn2c(=O)c1S(=O)(=O)NCCc1ccccc1`, the “activity change, negative = inhibition” value was -2.59%.
With `CC(Oc1ccc(Br)cc1)C(=O)NC1CCCCCC1` (stereo not drawn), the “activity change, negative = inhibition” value was 2.7%.
As to `Cn1c(SCC(=O)Nc2ccc(N3CCOCC3)cc2)nnc1C(F)(F)F`, the “activity change, negative = inhibition” value was -10.4%.
`CCN1CCN(C(c2cccnc2)c2cc(Cl)c3cccnc3c2O)CC1` (stereo not drawn): the Potency was 4.15 µM (active).
Regarding `COc1ccc(-c2noc(C(C)NS(=O)(=O)c3ccc(NC(C)=O)cc3)n2)cc1` (stereo not drawn), the “activity change, negative = inhibition” value was -9.21%.
For `CN(C)CCCCCN(C)Cc1cc2ccccc2o1`, the Potency was 4.65 µM (active).
In the case of `CCc1ccc(N(CC(=O)NCc2cccnc2)S(=O)(=O)c2ccccc2)cc1`, the “activity change, negative = inhibition” value was 97.9%.
As to `O=C(NCc1ccccc1CN1CCCC1)c1cccc(S(=O)(=O)Nc2ccc(F)cc2)c1`, the Potency was 13.1 µM (active).
As to `OC(COc1ccc(F)cc1Cl)CN1CCc2ccccc2C1` (stereo not drawn), the “activity change, negative = inhibition” value was -0.387%.
Take `O=C(Nc1ncccn1)c1cccs1`: the “activity change, negative = inhibition” value was 22.9%.
On to `Cc1ccc(C(=O)Nc2ccc3c(c2)OCO3)cc1S(=O)(=O)N1CCCCC1`, for which the “activity change, negative = inhibition” value was -24.7%.
On the same count and under the same terms, the value for `O=C(Cn1cnc2ccccc21)Nc1ccccc1-c1ccccc1` was 10.1%; that for `O=C(NCc1ccccc1)C1C(=O)N(Cc2ccccc2)C(=O)C1C1(O)CCCC1` (stereo not drawn) was -29.1%.
Regarding `Cc1cnc(C)c(N2CCN(C(=O)C3CCC(=O)N(CCc4cccc(F)c4)C3)CC2)n1` (stereo not drawn), the “activity change, negative = inhibition” value was -9.75%.
In the case of `CCCC1=Nc2cc(C(=O)NCc3ccco3)ccc2Sc2ccccc21`, the Potency was 4.65 µM (active).
Regarding `CCn1c(SCC(=O)NCC2CCCO2)nc2ccccc21` (stereo not drawn), the “activity change, negative = inhibition” value is -21%.
With `O=C(C1=C[C@H](c2ccc(C(F)(F)F)cc2)C[C@H](OCc2ccc(CO)cc2)O1)N1CCN(Cc2ccccc2)CC1`, the Potency is 3.7 µM (active).
For `O=C(Nc1ccccn1)C1CCN(S(=O)(=O)c2ccccc2)CC1`, the “activity change, negative = inhibition” value was 341%.
Regarding `CC1CCC(NC(=O)CN(C)S(=O)(=O)c2ccc3c(c2)c(=O)n(C)c(=O)n3C)CC1` (stereo not drawn), the “activity change, negative = inhibition” value is -14.7%.
`COc1cccc(-c2noc(C3CCCN(C(=O)c4ccc(F)cc4)C3)n2)c1` (stereo not drawn): the “activity change, negative = inhibition” value is 30.9%.
As for `Cc1csc(NC(=O)CSc2nc(=O)cc(N)n2-c2ccc(F)cc2)n1`, the “activity change, negative = inhibition” value is -0.578%.
Still for that read-out and setting: the value for `C/C(=N\NC(=O)c1nc(C)cc(C)n1)c1ccccc1` was 174%; that for `CN(Cc1ccccc1)C(=O)c1ccc(NC2=NC3CS(=O)(=O)CC3S2)cc1` (stereo not drawn) was 49.1%; that for `CN(Cc1c(F)cccc1Cl)S(=O)(=O)c1cccs1` was 24.5%.
In the case of `O=C(Cn1ccc2cc(S(=O)(=O)N3CCCC3)ccc21)NCc1ccccc1`, the “activity change, negative = inhibition” value was -5.75%.
On to `CS(=O)(=O)N1CCN(C(=O)CSc2ccccc2)CC1`, for which the “activity change, negative = inhibition” value was 14.8%.
On to `O=C(N/N=C/c1cccc(OCc2ccccc2)c1)c1ccc(Br)o1`, for which the Potency was 9.28 µM (active).
As for `Cc1ccc(NC2CCCN(C(=O)CCc3cn[nH]c3)C2)cc1C` (stereo not drawn), the “activity change, negative = inhibition” value was -0.298%.
In the case of `CCc1ccccc1NC(=O)CCOc1ccccc1`, the “activity change, negative = inhibition” value is -6.71%.
As to `COc1ccc(C(=O)NCC(=O)N/N=C/c2ccc([N+](=O)[O-])s2)cc1OC`, the “activity change, negative = inhibition” value is -25.4%.
As for `N#Cc1ccc(Oc2cc(C(F)(F)F)nc(-c3ccccn3)n2)cc1`, the “activity change, negative = inhibition” value is 22.8%.
Regarding `COc1ccc(CC(=O)Nc2nc(-c3ccc(F)c(F)c3)cs2)cc1OC`, the “activity change, negative = inhibition” value was -10.2%.
Same read-out and setting: the value for `CS(=O)(=O)N(CC(=O)N1CCOCC1)c1cccc(Cl)c1Cl` was 0.916%.
Turning to `C[n+]1ccc(/C=C/c2c[nH]c3ccccc23)cc1`, the Potency is 0.738 µM (active).
`Cc1ccc(C)c(OCc2cc(C(=O)N3CCN(c4cnccn4)CC3)no2)c1`: the “activity change, negative = inhibition” value is -12.7%.
Still for that read-out and setting: the value for `Cc1nc(NCCN)c(C#N)c2c1COC(C)(C)C2` was -8.6%.
Turning to `COC(=O)c1c(NC(=O)c2ccc(S(=O)(=O)N3CCOCC3)cc2)sc2c1CCN(C(C)C)C2`, the Potency was 11.7 µM (active).
Consider `COc1ccc(N2C(=O)C(Cc3ccccc3)NC2=S)cc1` (stereo not drawn), for which the “activity change, negative = inhibition” value was 16.6%.
As for `Cc1cc2oc(=O)cc(CN3CCN(S(=O)(=O)c4cccs4)CC3)c2cc1C(C)C`, the Potency is 10.4 µM (active).
